Results from the supplement of paper PMC10849652.
Of roughly 7,900 targets only a part is listed; those with a hit were picked by preference. About 0.6% of all pairs of compound and target were hits.

What was measured:
Experiment in all cases: log2 fold change, soluble protein after heating vs DMSO (PISA); higher = thermal stabilisation; K562 cells, 10 uM, 30 min; active = over 0.2 and 3.5 SD of the protein, either way, in both replicates (recomputed)
IRAK-1-4 Inhibitor I = compound: C1COCCN1CCN2C3=CC=CC=C3N=C2NC(=O)C4=CC(=CC=C4)[N+](=O)[O-] [IRAK-1-4 Inhibitor I]
Procedure, shortened: (§1)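 Soluble protein was quantified by TMTpro 16plex LC-MS/MS after channel sums were equalised. It was obtained as the supernatant after 21,000xg for 90 min from pooled aliquots of K562 cells (2×10^6 cells/mL, 10 μM compound, 30 min) heated for 3 min across 48°C-58°C and extracted in PBS with 0.5% NP-40 at 4°C. Thermal stability values are relative to control samples and come from duplicates. They are given as log2 fold changes.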

ibrutinib = compound: C=CC(=O)N1CCC[C@@H](n2nc(-c3ccc(Oc4ccccc4)cc3)c3c(N)ncnc32)C1 [ibrutinib]
Procedure, shortened: as §1

[1] = compound: CC(=O)c1cnc2ccc(-c3cc(Cl)c(O)c(Cl)c3)nc2c1N[C@H]1CC[C@H](CN(C)C)CC1
Procedure, shortened: as §1

ralimetinib = compound: CC(C)(C)Cn1c(N)nc2ccc(-c3[nH]c(C(C)(C)C)nc3-c3ccc(F)cc3)nc21 [ralimetinib]
Procedure, shortened: as §1

[2] = compound: CC(C)(O)CC(=O)NCCn1ccc2ncnc(Nc3ccc(Oc4cccc(C(F)(F)F)c4)c(Cl)c3)c21
Procedure, shortened: as §1

[3] = compound: CC(C)C1=C2N=C(C=C(N2N=C1)NCC3=CC=CC=C3)NCCCCCCN
Procedure, shortened: as §1

[4] = compound: CC(C)C[C@@H](C=O)NC(=O)[C@H](CC(C)C)NC(=O)[C@H](CC(C)C)NC(=O)OCc1ccccc1
Procedure, shortened: as §1

pinometostat = compound: CC(C)N(C[C@H]1O[C@@H](n2cnc3c(N)ncnc32)[C@H](O)[C@@H]1O)[C@H]1C[C@@H](CCc2nc3cc(C(C)(C)C)ccc3[nH]2)C1 [pinometostat]
Procedure, shortened: as §1

[5] = compound: CC1=C(C(CC(=O)N1)C2=CC=C(C=C2)C(F)(F)F)C(=O)NC3=C(C=C4C(=C3)C=NN4)F
Procedure, shortened: as §1

[6] = compound: CC1=C(C2=C(C=C1)C(=O)C3=CC=CC=C3N2CCCN)C
Procedure, shortened: as §1

Measured: log2 fold change

GDE1 (UniProt Q9NZC3)
Chain of UniProt Q9NZC3 (Q9NZC3 whole entry, looked up): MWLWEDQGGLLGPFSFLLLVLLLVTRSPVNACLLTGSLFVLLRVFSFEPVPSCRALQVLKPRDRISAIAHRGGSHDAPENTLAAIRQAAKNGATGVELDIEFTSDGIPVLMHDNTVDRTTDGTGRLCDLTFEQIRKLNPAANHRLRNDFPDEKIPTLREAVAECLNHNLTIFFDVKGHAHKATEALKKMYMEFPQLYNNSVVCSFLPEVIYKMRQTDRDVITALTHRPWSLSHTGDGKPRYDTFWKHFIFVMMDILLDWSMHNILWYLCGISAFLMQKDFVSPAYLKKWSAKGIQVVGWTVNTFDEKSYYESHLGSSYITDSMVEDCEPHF
inactive: IRAK-1-4 Inhibitor I -0.052 | ibrutinib 0.031 | [1] -0.009 | ralimetinib 0.02 | [2] -0.033 | [3] 0.067 | [4] 0.049 | pinometostat 0.054 | [5] 0.106 | [6] 0.266

HIP1 (UniProt O00291)
inactive: IRAK-1-4 Inhibitor I -0.002 | ibrutinib 0.083 | [1] -0.07 | ralimetinib -0.003 | [2] -0.035 | [3] -0.056 | [4] 0.079 | pinometostat 0.045 | [5] 0.074 | [6] 0.038

H1FX (UniProt Q92522)
active: [6] -0.718
inactive: IRAK-1-4 Inhibitor I -0.171 | ibrutinib 0.077 | [1] 0.231 | ralimetinib 0.204 | [2] 0.031 | [3] 0.13 | [4] 0.09 | pinometostat 0.246 | [5] 0.02

HLTF (UniProt Q14527)
Chain of UniProt Q14527 (Q14527 whole entry, looked up): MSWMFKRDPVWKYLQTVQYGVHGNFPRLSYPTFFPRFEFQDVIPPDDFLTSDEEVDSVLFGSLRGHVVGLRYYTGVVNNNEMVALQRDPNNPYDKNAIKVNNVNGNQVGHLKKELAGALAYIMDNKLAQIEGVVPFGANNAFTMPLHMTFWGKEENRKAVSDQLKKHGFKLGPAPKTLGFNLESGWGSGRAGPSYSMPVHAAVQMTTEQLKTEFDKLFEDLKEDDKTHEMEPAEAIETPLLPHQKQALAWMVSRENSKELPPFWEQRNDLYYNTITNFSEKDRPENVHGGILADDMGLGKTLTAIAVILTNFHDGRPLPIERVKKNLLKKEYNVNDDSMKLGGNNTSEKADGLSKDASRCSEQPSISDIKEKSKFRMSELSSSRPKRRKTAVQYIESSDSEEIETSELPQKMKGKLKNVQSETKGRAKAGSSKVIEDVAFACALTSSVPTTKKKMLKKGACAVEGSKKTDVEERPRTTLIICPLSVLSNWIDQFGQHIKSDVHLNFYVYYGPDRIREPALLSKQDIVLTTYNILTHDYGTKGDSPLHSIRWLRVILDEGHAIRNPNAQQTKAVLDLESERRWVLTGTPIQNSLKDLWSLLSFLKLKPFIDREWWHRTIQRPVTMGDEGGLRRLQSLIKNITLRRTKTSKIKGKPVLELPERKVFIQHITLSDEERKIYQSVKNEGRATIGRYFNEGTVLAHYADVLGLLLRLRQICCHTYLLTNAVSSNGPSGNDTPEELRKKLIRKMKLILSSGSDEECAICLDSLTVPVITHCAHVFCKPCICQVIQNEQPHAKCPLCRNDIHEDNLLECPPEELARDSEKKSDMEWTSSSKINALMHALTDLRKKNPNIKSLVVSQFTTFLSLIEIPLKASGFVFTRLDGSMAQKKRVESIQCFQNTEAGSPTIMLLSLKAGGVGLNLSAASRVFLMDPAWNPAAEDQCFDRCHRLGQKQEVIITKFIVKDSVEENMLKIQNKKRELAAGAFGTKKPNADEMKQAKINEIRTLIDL
active: [3] 0.332
inactive: IRAK-1-4 Inhibitor I -0.026 | ibrutinib -0.028 | [1] -0.134 | ralimetinib -0.016 | [2] -0.022 | [4] 0.109 | pinometostat -0.024 | [5] -0.049 | [6] 0.176

HRAS (UniProt P01112)
inactive: IRAK-1-4 Inhibitor I 0.093 | ibrutinib 0.143 | [1] 0.065 | ralimetinib 0 | [2] -0.004 | [3] 0.047 | [4] 0.13 | pinometostat -0.059 | [5] -0.013 | [6] -0.121

FBXO3 (UniProt Q9UK99)
inactive: IRAK-1-4 Inhibitor I 0.038 | ibrutinib -0.003 | [1] -0.008 | ralimetinib 0.171 | [2] 0.021 | [3] -0.014 | [4] 0.031 | pinometostat 0 | [5] 0.014 | [6] -0.047

IDH3A (UniProt P50213)
inactive: IRAK-1-4 Inhibitor I 0.033 | ibrutinib 0.021 | [1] -0.008 | ralimetinib -0.085 | [2] -0.044 | [3] 0.034 | [4] 0 | pinometostat -0.029 | [5] 0.008 | [6] 0.015

GSTP1 (UniProt P09211)
Chain of UniProt P09211 (P09211 whole entry, looked up): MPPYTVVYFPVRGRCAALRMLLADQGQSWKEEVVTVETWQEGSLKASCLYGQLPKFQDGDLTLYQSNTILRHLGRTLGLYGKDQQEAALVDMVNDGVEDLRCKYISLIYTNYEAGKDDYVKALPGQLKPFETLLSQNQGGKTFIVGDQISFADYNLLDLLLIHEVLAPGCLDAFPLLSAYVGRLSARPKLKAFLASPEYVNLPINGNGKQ
inactive: IRAK-1-4 Inhibitor I 0.12 | ibrutinib -0.038 | [1] -0.074 | ralimetinib -0.021 | [2] -0.015 | [3] 0.016 | [4] -0.023 | pinometostat -0.026 | [5] -0.004 | [6] 0.03

IDI1 isoform 2 (UniProt Q13907)
Chain of UniProt Q13907 (Q13907 whole entry, looked up): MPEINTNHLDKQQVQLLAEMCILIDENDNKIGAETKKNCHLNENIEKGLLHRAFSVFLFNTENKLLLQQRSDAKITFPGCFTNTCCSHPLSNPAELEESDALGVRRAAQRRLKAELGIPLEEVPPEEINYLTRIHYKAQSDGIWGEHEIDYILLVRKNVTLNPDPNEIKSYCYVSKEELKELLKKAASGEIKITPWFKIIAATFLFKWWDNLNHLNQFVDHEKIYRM
inactive: IRAK-1-4 Inhibitor I 0.052 | ibrutinib 0.034 | [1] -0.01 | ralimetinib -0.04 | [2] 0.1 | [3] 0.077 | [4] -0.002 | pinometostat -0.012 | [5] 0.04 | [6] -0.099

GLB1 (UniProt P16278)
Chain of UniProt P16278 (P16278 whole entry, looked up): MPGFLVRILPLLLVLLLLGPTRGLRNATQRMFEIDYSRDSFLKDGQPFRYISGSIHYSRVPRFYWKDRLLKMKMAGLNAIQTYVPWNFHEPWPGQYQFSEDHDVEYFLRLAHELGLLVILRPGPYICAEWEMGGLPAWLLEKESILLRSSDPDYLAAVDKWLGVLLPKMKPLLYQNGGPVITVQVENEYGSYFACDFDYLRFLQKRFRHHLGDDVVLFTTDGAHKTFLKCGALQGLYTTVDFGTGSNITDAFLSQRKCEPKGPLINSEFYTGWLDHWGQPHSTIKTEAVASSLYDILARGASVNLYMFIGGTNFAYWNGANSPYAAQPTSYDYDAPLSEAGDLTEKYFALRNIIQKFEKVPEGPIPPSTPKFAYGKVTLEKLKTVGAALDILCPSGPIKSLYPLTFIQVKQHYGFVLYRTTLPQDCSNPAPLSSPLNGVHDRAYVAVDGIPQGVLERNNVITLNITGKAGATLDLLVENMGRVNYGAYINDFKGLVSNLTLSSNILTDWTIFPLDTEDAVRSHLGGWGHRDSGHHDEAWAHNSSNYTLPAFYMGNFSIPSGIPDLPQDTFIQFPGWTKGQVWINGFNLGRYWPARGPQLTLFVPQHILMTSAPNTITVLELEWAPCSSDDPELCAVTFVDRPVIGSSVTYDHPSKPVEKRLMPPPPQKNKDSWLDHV
inactive: IRAK-1-4 Inhibitor I 0.041 | ibrutinib 0.033 | [1] -0.005 | ralimetinib -0.009 | [2] 0.048 | [4] 0.062 | pinometostat 0.021 | [5] 0.014 | [6] -0.015
active: [3] -0.282

FDXR isoform 7 (UniProt P22570)
active: [2] -0.27
inactive: IRAK-1-4 Inhibitor I 0.031 | ibrutinib 0.046 | [1] -0.086 | ralimetinib -0.015 | [3] -0.091 | [4] 0.015 | pinometostat -0.024 | [5] -0.033 | [6] 0.125

GLUD1 (UniProt P00367)
Chain of UniProt P00367 (P00367 whole entry, looked up): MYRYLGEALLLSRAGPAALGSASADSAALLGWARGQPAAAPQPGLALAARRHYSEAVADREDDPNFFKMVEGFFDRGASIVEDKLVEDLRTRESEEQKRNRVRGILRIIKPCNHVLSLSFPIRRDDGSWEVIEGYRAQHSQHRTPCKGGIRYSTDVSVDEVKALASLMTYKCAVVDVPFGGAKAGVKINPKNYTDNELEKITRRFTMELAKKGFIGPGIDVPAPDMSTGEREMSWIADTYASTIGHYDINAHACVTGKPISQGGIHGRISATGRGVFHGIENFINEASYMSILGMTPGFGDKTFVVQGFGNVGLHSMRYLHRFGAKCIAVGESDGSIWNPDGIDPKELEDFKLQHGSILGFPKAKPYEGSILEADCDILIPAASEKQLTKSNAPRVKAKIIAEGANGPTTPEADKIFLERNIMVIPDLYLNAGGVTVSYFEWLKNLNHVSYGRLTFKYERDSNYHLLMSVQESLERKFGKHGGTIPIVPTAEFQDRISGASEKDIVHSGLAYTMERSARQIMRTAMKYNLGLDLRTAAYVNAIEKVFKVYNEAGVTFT
inactive: IRAK-1-4 Inhibitor I 0.02 | ibrutinib 0.04 | [1] 0.068 | ralimetinib 0.023 | [2] -0.038 | [3] -0.049 | [4] 0.012 | pinometostat 0.023 | [5] -0.076 | [6] 0.125

GOPC (UniProt Q9HD26)
inactive: IRAK-1-4 Inhibitor I -0.119 | ibrutinib -0.104 | [1] 0.03 | ralimetinib 0.259 | [2] -0.04 | [3] 0.046 | [4] 0.083 | pinometostat 0.174 | [5] -0.118 | [6] 0.085

HMGN1 (UniProt P05114)
Chain of UniProt P05114 (P05114 whole entry, looked up): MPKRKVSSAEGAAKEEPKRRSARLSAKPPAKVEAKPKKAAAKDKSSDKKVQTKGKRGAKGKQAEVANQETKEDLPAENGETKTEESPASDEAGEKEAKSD
active: [6] 0.294
inactive: IRAK-1-4 Inhibitor I -0.006 | ibrutinib 0.049 | [1] 0.064 | ralimetinib 0.032 | [2] 0.166 | [3] 0.148 | [4] 0.042 | pinometostat -0.022 | [5] 0.014

GATD1 (UniProt Q8NB37)
Chain of UniProt Q8NB37 (Q8NB37 whole entry, looked up): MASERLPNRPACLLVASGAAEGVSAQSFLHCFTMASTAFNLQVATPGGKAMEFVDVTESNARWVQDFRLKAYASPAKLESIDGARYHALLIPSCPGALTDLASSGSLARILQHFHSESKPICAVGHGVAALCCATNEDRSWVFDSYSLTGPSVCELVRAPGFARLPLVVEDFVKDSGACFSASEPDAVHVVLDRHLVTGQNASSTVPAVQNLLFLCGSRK
inactive: IRAK-1-4 Inhibitor I -0.069 | ibrutinib 0.106 | [1] -0.099 | ralimetinib -0.026 | [2] 0.01 | [3] 0.026 | [4] 0.104 | pinometostat 0.141 | [5] 0.032 | [6] 0

GLYR1 (UniProt Q49A26)
inactive: IRAK-1-4 Inhibitor I -0.067 | ibrutinib -0.074 | [1] 0.054 | ralimetinib 0.088 | [2] 0.093 | [3] -0.057 | [4] 0.09 | pinometostat 0.111 | [5] -0.076 | [6] -0.016

HSD17B12 (UniProt Q53GQ0)
Chain of UniProt Q53GQ0 (Q53GQ0 whole entry, looked up): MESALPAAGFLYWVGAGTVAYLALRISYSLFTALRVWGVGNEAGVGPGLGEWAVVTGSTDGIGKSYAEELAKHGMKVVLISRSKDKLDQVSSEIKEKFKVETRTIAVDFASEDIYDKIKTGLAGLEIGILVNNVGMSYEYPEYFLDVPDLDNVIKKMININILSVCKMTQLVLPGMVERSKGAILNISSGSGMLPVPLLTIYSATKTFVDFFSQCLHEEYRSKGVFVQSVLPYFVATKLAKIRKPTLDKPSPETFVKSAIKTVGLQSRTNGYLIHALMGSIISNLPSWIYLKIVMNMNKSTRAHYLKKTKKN
inactive: IRAK-1-4 Inhibitor I -0.01 | ibrutinib 0.038 | [1] -0.127 | ralimetinib -0.037 | [3] 0.22 | [4] -0.062 | pinometostat -0.064 | [5] 0.015 | [6] 0.031
active: [2] 0.289

GAGE12F (UniProt P0CL80)
Chain of UniProt P0CL80 (P0CL80 whole entry, looked up): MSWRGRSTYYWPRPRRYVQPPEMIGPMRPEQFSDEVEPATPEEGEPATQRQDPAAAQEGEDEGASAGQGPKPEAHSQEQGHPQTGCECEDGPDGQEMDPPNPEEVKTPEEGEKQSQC
inactive: IRAK-1-4 Inhibitor I 0.045 | ibrutinib 0.025 | [1] 0.037 | ralimetinib -0.038 | [2] 0.02 | [3] 0.015 | [4] 0.019 | pinometostat -0.06 | [5] 0.004 | [6] 0.128

GTF2E1 (UniProt P29083)
inactive: IRAK-1-4 Inhibitor I -0.048 | ibrutinib -0.06 | [1] -0.051 | ralimetinib -0.018 | [2] -0.178 | [3] -0.147 | [4] 0.016 | pinometostat -0.046 | [5] 0.003 | [6] -0.007

GCC2 (UniProt Q8IWJ2)
inactive: IRAK-1-4 Inhibitor I -0.046 | ibrutinib -0.023 | [1] 0.105 | ralimetinib 0.131 | [2] 0 | [3] -0.075 | [4] 0.111 | pinometostat 0.198 | [5] 0.085 | [6] -0.091

HADHB (UniProt P55084)
inactive: IRAK-1-4 Inhibitor I -0.025 | ibrutinib 0.074 | [1] -0.326 | ralimetinib 0.068 | [2] -0.155 | [3] 0.37 | [4] -0.106 | pinometostat -0.05 | [5] -0.147 | [6] 0.104

FUCA1 (UniProt P04066)
inactive: IRAK-1-4 Inhibitor I -0.003 | ibrutinib 0.018 | [1] -0.049 | ralimetinib -0.067 | [2] 0.056 | [3] -0.054 | [4] 0.003 | pinometostat -0.03 | [5] -0.008 | [6] -0.199

FKBP7 (UniProt Q9Y680)
Chain of UniProt Q9Y680 (Q9Y680 whole entry, looked up): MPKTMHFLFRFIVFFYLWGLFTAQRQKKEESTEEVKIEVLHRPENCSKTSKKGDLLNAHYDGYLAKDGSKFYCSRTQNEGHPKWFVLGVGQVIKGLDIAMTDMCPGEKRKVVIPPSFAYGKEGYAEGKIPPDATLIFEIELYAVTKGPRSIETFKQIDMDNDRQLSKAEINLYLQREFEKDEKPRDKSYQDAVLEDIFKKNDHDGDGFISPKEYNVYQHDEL
inactive: IRAK-1-4 Inhibitor I 0.018 | ibrutinib 0.033 | [1] -0.031 | ralimetinib -0.033 | [2] 0.017 | [3] 0.055 | [4] -0.005 | pinometostat -0.059 | [5] -0.029 | [6] -0.022

FLNA (UniProt P21333)
inactive: IRAK-1-4 Inhibitor I -0.046 | ibrutinib -0.111 | [1] 0.031 | ralimetinib 0.035 | [2] -0.086 | [3] -0.112 | [4] 0.049 | pinometostat 0.081 | [5] -0.017 | [6] -0.027

FBL (UniProt P22087)
Chain of UniProt P22087 (P22087 whole entry, looked up): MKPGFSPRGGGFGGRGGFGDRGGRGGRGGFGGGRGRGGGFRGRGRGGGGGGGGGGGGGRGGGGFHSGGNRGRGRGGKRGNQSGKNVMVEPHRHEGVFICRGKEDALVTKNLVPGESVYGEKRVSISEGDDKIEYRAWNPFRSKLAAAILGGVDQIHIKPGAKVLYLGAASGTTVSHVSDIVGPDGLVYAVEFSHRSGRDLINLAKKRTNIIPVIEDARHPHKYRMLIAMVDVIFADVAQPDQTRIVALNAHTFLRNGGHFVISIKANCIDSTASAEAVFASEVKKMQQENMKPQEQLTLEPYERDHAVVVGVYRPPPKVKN
inactive: IRAK-1-4 Inhibitor I -0.094 | ibrutinib 0.048 | [1] -0.03 | ralimetinib 0.17 | [2] 0.146 | [3] 0.199 | [4] 0.184 | pinometostat 0.319 | [5] -0.031 | [6] 0.206

HMGN2 (UniProt P05204)
active: [6] 0.401
inactive: IRAK-1-4 Inhibitor I -0.034 | ibrutinib -0.009 | [1] 0.121 | ralimetinib -0.024 | [2] 0.29 | [3] 0.128 | [4] 0.093 | pinometostat -0.074 | [5] 0.108

HPCAL1 (UniProt P37235)
inactive: IRAK-1-4 Inhibitor I 0.02 | ibrutinib -0.015 | [1] 0.028 | ralimetinib -0.117 | [2] -0.018 | [3] -0.081 | [4] -0.015 | pinometostat -0.003 | [5] 0.001 | [6] -0.041

FIS1 (UniProt Q9Y3D6)
inactive: IRAK-1-4 Inhibitor I 0.029 | ibrutinib 0.003 | [1] 0.067 | ralimetinib -0.036 | [2] 0.029 | [3] -0.023 | [4] -0.025 | pinometostat -0.074 | [5] 0.004 | [6] -0.031

GHDC (UniProt Q8N2G8)
active: [3] -0.277
inactive: IRAK-1-4 Inhibitor I 0.014 | ibrutinib 0.015 | [1] -0.036 | ralimetinib 0.007 | [2] 0.037 | [4] 0.018 | pinometostat -0.015 | [5] 0.025 | [6] -0.011

GSR (UniProt P00390)
Chain of UniProt P00390 (P00390 whole entry, looked up): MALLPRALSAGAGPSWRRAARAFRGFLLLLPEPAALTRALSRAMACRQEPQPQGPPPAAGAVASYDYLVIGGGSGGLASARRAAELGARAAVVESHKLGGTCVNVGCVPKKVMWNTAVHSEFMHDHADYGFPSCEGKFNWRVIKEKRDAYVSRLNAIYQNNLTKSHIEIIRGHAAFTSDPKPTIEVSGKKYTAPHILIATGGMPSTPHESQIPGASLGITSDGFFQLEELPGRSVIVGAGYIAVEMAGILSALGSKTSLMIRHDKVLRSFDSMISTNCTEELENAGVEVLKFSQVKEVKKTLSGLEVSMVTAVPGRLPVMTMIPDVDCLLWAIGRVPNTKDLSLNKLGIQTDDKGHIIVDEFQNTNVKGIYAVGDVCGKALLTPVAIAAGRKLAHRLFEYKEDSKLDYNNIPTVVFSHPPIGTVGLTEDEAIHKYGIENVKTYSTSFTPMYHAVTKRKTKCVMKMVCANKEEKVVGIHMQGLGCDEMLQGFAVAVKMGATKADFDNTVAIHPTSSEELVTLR
inactive: IRAK-1-4 Inhibitor I 0.037 | ibrutinib -0.005 | [1] -0.011 | ralimetinib -0.021 | [2] -0.015 | [3] 0.082 | [4] 0.023 | pinometostat -0.05 | [5] -0.005 | [6] -0.003
